Screening results (PubChem)
HepG2 tox = kills HepG2 cells in TGF-b inhibitor counter-screen; HepG2 CAGA-GFP viability, ATP luminescence, 18 h; AID 588856; 410,000 compounds, 0.76% hits; Potency, µM (doses to about 46.1 µM), for inactives: top-dose activity change, negative = cytotoxicity, most hits filed as cytotoxic; also: potency is read from the fitted curve at half-maximal effect
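CellTiter-Glo luminescence gave cytotoxicity after 18 hours at 37 degrees C. The cells were HepG2 CAGA-GFP in 1% FBS DMEM, stimulated with 500 pg/mL TGF-beta after compound addition. %Activity was normalised to no-cell wells (complete cell-killing) and DMSO (no toxicity), and curves were fitted and classified.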
mIDH1 inhibitor = human IDH1 R132H inhibition; Potency, µM (doses to about 76.6 µM), inactives show top-dose activity change, negative = inhibition, most hits filed as inhibitors; 390,000 compounds, 0.093% hits; O75874; AID 602179; IDH1-R132H enzyme, NADPH consumption, diaphorase/resazurin fluorescence; also: potency is read from the fitted curve at half-maximal effect; % is scaled to controls: 0 for no effect and ±100 for the full control effect; nearly all actives have a fitted effect of over 65% in size
Target sequence (O75874 whole entry R132H, stated change not applied): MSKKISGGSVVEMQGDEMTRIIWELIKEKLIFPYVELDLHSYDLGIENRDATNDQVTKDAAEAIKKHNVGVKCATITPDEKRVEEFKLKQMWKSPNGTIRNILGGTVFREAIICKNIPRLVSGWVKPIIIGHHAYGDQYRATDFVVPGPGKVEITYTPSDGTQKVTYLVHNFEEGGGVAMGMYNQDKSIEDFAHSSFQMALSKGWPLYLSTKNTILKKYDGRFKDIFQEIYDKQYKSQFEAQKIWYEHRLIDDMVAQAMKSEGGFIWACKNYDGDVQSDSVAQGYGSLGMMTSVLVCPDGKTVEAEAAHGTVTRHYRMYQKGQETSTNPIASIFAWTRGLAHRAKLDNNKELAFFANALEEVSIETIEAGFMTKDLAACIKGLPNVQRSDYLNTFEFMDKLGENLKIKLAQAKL
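IDH1-R132H (0.5 ug/mL) preincubated 30 min with compound, then NADPH (0.016 mM) and alpha-KG (2 mM) added; 80 min at RT, pH 7.5. Remaining NADPH coupled via diaphorase/resazurin to fluorescence (540/590 nm); concentration-response curves normalized to no-enzyme control.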
ATXN2 expr inh = reduces ATXN2 reporter expression in HEK-293 cells | HEK-293 ATXN2-luciferase reporter, luminescence, 24 h | Potency, µM (titrated, usually from 57 µM), for inactives: at the highest dose activity change, negative = inhibition, most hits filed as inhibitors | 360,000 compounds, 0.72% hits | AID 1745845; also: potency is read from the fitted curve at half-maximal effect; % is scaled to controls: 0 for no effect and ±100 for the full control effect; nearly all actives have a fitted effect of over 55% in size
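ATXN2-luciferase reporter cells (luciferase flanked by upstream and downstream ATXN2 gene portions) were treated 24 h at 37 °C with compounds at up to 57 uM. SteadyGlo luminescence gave expression; GF-AFC fluorescence gave viability.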
S2 tox = viability counter-screen for ATXN expression inhibitors. S2 cells (HEK-293 line with an ATXN2-luciferase reporter) viability, CellTiter-Fluor protease fluorescence, 24 h. Potency, µM (titrated, usually from 56.7 µM), usual class: cytotoxic. 400,000 compounds, 0.49% hits; also: potency is read from the fitted curve at half-maximal effect; nearly all actives have a fitted effect of over 40% in size
LDHA inh = blocks human lactate dehydrogenase A | purified LDHA, NADH/diaphorase-resazurin fluorescence; active compounds read low | activity change, % (values are at about 110 or 230 µM) | P00338 | 480,000 compounds, 0.15% hits; in the data active = activity change below about -30%; inconclusive = mostly about -25% to -30%;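 also: plate controls were DMSO wells for no effect and wells without enzyme for full effect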
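Remaining NADH was detected by diaphorase (0.133 mg/mL) converting 37 µM resazurin to fluorescent resorufin, read at 0 and 20 minutes. The preceding 5-minute room-temperature reaction used 2 nM LDHA, 0.2 mM sodium pyruvate and 0.06 mM NADH at pH 7.4.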
TGFb SMAD3 inh = TGF-b pathway inhibition | HepG2 CAGA-GFP TGF-b/SMAD3 reporter, GFP fluorescence, 18 h; TGF-beta stimulated, 500 pg/mL final | Potency, µM (doses to about 46.1 µM), inactives show at the highest dose activity, negative = inhibition, most hits filed as inhibitors | 410,000 compounds, 1.2% hits; also: potency is read from the fitted curve at half-maximal effect; % is scaled to controls: 0 for no effect and ±100 for the full control effect; nearly all actives have a fitted effect of over 65% in size
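Using HEPG2 CAGA-GFP reporter cells at 1000 cells/well, we pinned test compounds, stimulated with recombinant TGF-beta (500 pg/mL final) and measured total well GFP after 18 h.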
* = called active by the depositor; i = inactive; ? = inconclusive; · = no result shown; ! = not active in a repeat. Sampled rows, rich in hits. Any-hit rate of the full collection: about 2.2%. Unless noted, calls follow the shape of the dose curve; as a rule, active = well fitted curve in the direction sought with a large enough effect; inconclusive = small, poorly fitted or top-dose-only effect, or another doubt; inactive = no such curve, though single readings can be large; an effect the other way counts as inactive or inconclusive.

SMILES | HepG2 tox | mIDH1 inhibitor | ATXN2 expr inh | S2 tox | LDHA inh | TGFb SMAD3 inh
CC(=O)Nc1cccc(-n2nnc(SCC(=O)c3ccccc3)n2)c1 | -37.1% | -6.4% | · | i | -3.3 | -17.0%
COc1ccc(OC)c(/C=C2\Oc3cc(OCC(=O)N4CCC[C@H]4C(=O)O)ccc3C2=O)c1 | -1.1% | -11.5% | -6.2% | · | -1.3 | 39.9%
C[C@H](CO)N1C[C@H](C)[C@@H](CN(C)Cc2ccccc2)Oc2c(NC(=O)C3CCCCC3)cccc2C1=O | -9.6% | ? | ? | 20µM* | 3.7 | ?
CNc1cccc(-c2ccc(C(C)=O)s2)n1 | -7.3% | · | 30.9% | i | -7.5 | 25.9%
COc1ccc(-c2c(C)nc3c(-c4ccccn4)cnn3c2N)cc1 | -36.7% | 6.9% | 48.1% | i | -14.2 | 11.2µM*
CN(C)C(=O)CNC(=O)c1cc2sccc2n1Cc1ccccc1 | · | · | · | · | 3.6 | ·
CC(C)CCn1c(=O)c2ccccc2n2c(CN(C)Cc3ccccc3)nnc12 | -13.8% | -1.6% | ? | i | 1.9 | -21.2%
CCOC(=S)SCC(=O)N1CCc2ccccc2C1C1C(=O)CCCC1=O (centres undefined) | -2.7% | -0.6% | -4.6% | i | -1.3 | 3.8%
COc1cccc(CNc2ncc(C(=O)Nc3cc(OC)c(OC)c(OC)c3)c(C)n2)c1 | -11.4% | 18.4% | 4.2% | i | -1.2 | -1.0%
O=C(Cn1c(-c2ccccc2)c[n+]2ccsc12)c1ccc(Br)cc1 | -16.3% | 3.7% | -24.7% | ? | -4.3 | -4.9%
Cc1ccc(NC(=O)CN2C(=O)COc3ccc(S(=O)(=O)N4CCCC4)cc32)cc1C | 4.2% | -0.2% | 4.7% | ? | -1.5 | 7.9%
O=C(CN1CCN(CC(=O)Nc2ccccc2C(=O)c2ccccc2)CC1)Nc1ccc(F)cc1 | · | · | · | · | -31.9* | ·
CN(C)C(=O)CSc1cccc2cccnc12 | 7.08µM* | -3.5% | ? | ? | -8.0 | ?
C=C1C(=O)OC2C1CCC(C)=C1C(=O)C3OC3(C)C12 (centres undefined) | 4.47µM* | -1.4% | 7.08µM* | 8.91µM* | 0.4 | 4.47µM*
COc1ccc(C(=O)/C=C/C(=O)N(CC(=O)NC2CCCCC2)Cc2ccc(F)cc2)c(O)c1 | -12.6% | 4.6% | ? | · | -4.2 | -8.0%
CCCCCc1cc(=O)oc2c(C(CCN3CCCC(C)C3)c3ccc(OC)cc3)c(OC)cc(OC)c12 (centres undefined) | 11.2µM* | 6.9% | ? | · | 2.9 | ?
N=c1c(S(=O)(=O)c2ccc(Br)cc2)cc2c(=O)n3ccccc3nc2n1C1CCCC1 | -1.0% | -5.9% | · | i | -2.2 | 8.2%
CC1=C(C(=O)Nc2ccc(C)cc2C)C(c2cccs2)n2nc(SCc3ccc(Cl)cc3)nc2N1 (centres undefined) | 2.0% | 0.0% | 0.1% | i | -10.9 | 9.3%
Cc1cccnc1C(NC(=O)C1CCN(CCCc2ccccc2)CC1)c1ccc(Cl)cc1 (centres undefined) | 11.2µM* | · | ? | ? | -11.2 | ?
CCc1cc(=O)n(CC(=O)N2CCCCC2CC)c(-c2ccccc2)n1 (centres undefined) | · | · | · | · | -0.2 | ·
CCS(=O)(=O)c1cccc(-c2cc(C(=O)NC3CCN(C)CC3)c(C)c3[nH]c4ncc(C)cc4c23)c1 | · | · | 1.93µM* | · | · | ·
Cc1cccnc1C(NC(=O)C1CCN(CCOc2ccc(Cl)cc2Cl)CC1)c1ccc(Cl)cc1 (centres undefined) | -41.8% | · | 20µM* | 25.1µM* | 0.5 | ?
CCSc1nsc(NC(=O)Nc2ccccc2F)n1 | -39.3% | 14.9% | 38.0% | ? | -14.3 | ?
Cc1ccc(C(C(=O)NC2CCCC2)N(C(=O)Cc2cccs2)c2ccc3c(c2)OCCO3)cc1 (centres undefined) | -0.6% | ? | -12.3% | i | -10.4 | -14.3%
CCc1ccc(CNC(=O)Cn2ccc3cc(S(=O)(=O)N4CCCCCC4)ccc32)cc1 | -28.1% | -22.2% | -13.8% | i | 0.4 | -0.2%
SMILES | HepG2 tox | mIDH1 inhibitor | ATXN2 expr inh | S2 tox | LDHA inh | TGFb SMAD3 inh
O=C1/C(=C/c2ccc3ccccc3c2)COc2ccccc21 | · | · | · | · | 10.0 | ·
CN(C)c1ncc(S(=O)(=O)c2ccc(Cl)cc2)c(-c2ccc(Cl)cc2Cl)n1 | -27.0% | -2.9% | -10.8% | i | -6.9 | ?
O=C(CN1CCCC1)N1CCN(S(=O)(=O)c2cccc(F)c2)CC1 | · | · | · | · | -9.5 | ·
CC1=C(C(=O)N(C(C)C)C(C)C)CC(CC(=O)NCCCCc2ccccc2)C(=O)N1Cc1ccc(C(C)(C)C)cc1 (centres undefined) | 17.8µM* | · | ? | ? | -1.4 | 11.2µM*
COc1ccc(CNCC(O)(c2ccc(Cl)cc2)c2ccc(Cl)cc2)cc1OC | 22.4µM* | -0.4% | ? | ? | 6.1 | ?
C=CC[C@@H](CC(=O)N(CCO)Cc1ccccc1)C(=O)N[C@H](COC(=O)[C@@H](CC=C)CC(=O)OC(C)(C)C)Cc1c[nH]c2ccccc12 | -42.8% | -0.3% | ? | · | 3.8 | 12.6µM*
CCOC(=O)[C@@H]1[C@H]2COc3ccc(Br)cc3[C@@H]2N2C(=O)N(c3ccc(Br)cc3)C(=O)[C@]12C | 0.8% | 8.6% | -1.9% | i | -0.3 | 7.08µM*
C/C(=N\NC(=O)c1cc(-c2cccc(OC(C)C)c2)nc2ccccc12)c1cccnc1 | -28.8% | 1.4% | -19.7% | i | 0.3 | 0.6%
CCOC(=O)[C@H](CCc1ccccc1)N[C@H]1CCc2ccccc2N(CC(=O)O)C1=O | 11.9% | -6.4% | 24.3µM*! | 35.5µM*! | -9.0 | 9.1%
Cc1ccc(S(=O)(=O)Cc2ccc(C(=O)OCc3ccccc3)cc2)cc1 | -7.6% | 4.3% | -3.3% | i | 0.8 | 6.0%
CCOc1ccccc1Oc1c(C)oc2cc(OC(=O)c3ccc4c(c3)OCO4)ccc2c1=O | · | · | · | · | 0.6 | ·
Cc1c(C(=O)N2CCCCCC2)c(S(=O)(=O)NCc2ccccc2)c(C)n1C | -12.5% | -11.7% | 0.5% | ? | -4.4 | -0.1%
Cc1cc(C)c(NC(=O)C(C)Sc2cc(C)ccc2C)c(C)c1 (centres undefined) | · | · | · | · | 3.7 | ·
CSc1cccc(NC(=O)NCc2cccc(CNC(=O)Nc3cccc(SC)c3)c2)c1 | 12.6µM* | -4.0% | · | ? | -6.4 | ?
OCCN(CC(O)Cn1ccc2ccccc21)CC(O)Cn1ccc2ccccc21 (centres undefined) | -36.6% | 2.4% | -8.4% | i | 1.4 | ?
O=C1NC[C@H](CCCCN2C[C@H](Cc3ccccc3)N(CC3CCCCC3)C(=O)C2=O)N(CC2CCCCC2)C1=O | · | · | -22.2% | 14.1µM* | 0.4 | ·
CC1=C(C(=O)N(C(C)C)C(C)C)CC(CC(=O)NC(c2ccccc2)c2ccccc2)C(=O)N1CCC1=CCCCC1 (centres undefined) | -26.9% | · | 0.0% | · | -2.3 | 11.2µM*
CN(CCC#N)S(=O)(=O)c1cc(Br)ccc1Br | · | · | · | · | 5.0 | ·
CCCCc1ccc(NC(=O)C2CCCC2)cc1 | 9.9% | 7.3% | 47.8% | i | -5.6 | 6.9%
Cn1nnnc1SCC(=O)NCCc1ccc(Cl)cc1 | 15.8µM* | 5.4% | -0.8% | i | -3.3 | -12.6%
COc1ccc(NC(=O)/C(Cl)=C(/Cl)S(=O)Cc2ccccc2)cn1 (centres undefined) | 7.08µM* | 1.2% | 2.82µM* | 4.47µM* | -5.9 | 3.98µM*
